According to the supplement of paper PMC4709259:
Where a name gives a salt, the structure may show the parent alone. ± gives the standard deviation.

Tests used:
[1] = tested on: Jurkat; assay: mean cell size (FSC-A) relative to DMSO control (fraction of control); higher = larger cells; conditions: 48 h
How it was run: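 Jurkat cells seeded at 600 cells/µl were incubated 1 h, then exposed for 48h to the Enzo Screen-Well FDA Approved Drug Library v2.0 at 25µM in 0.9% (v/v) final DMSO. Drugs that cut counts below 20% of controls were diluted 10-fold and retested, down to 25nM. Cell count and mean cell size (forward scatter area) were read on an Accuri C6 flow cytometer, relative to solvent-only controls. Plates held 6-12 controls; values are means of 3 biological replicates.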

[2] = tested on: Jurkat; assay: cell count relative to DMSO control (fraction of control); higher = more cells (less growth inhibition); conditions: 48 h

## COCCc1ccc(OCC(O)CNC(C)C)cc1 (stereo unspecified) [Metoprolol Tartrate] (concentration: 25 µM)
[1]
  mean cell size: 0.935 ± 0.026
[2]
  cell count: 1.02 ± 0.11

## CC(C)NCC(O)c1ccc(NS(C)(=O)=O)cc1 (stereo unspecified) [Sotalol·HCl] (concentration: 25 µM)
[1]
  mean cell size: 0.893 ± 0.059
[2]
  cell count: 0.268 ± 0.17

## C[C@H](Cn1cnc2c(N)ncnc21)OCP(=O)(O)O [Tenofovir] (concentration: 2.5 µM)
[1]
  mean cell size: 0.997 ± 0.14
[2]
  cell count: 0.894 ± 0.016

## C[C@]12CCC(=O)C=C1CC[C@@H]1[C@@H]2[C@@H](O)C[C@@]2(C)[C@H]1CC[C@]2(O)C(=O)CO [Hydrocortisone] (concentration: 25 µM)
[1]
  mean cell size: 0.9165 ± 0.0081
[2]
  cell count: 0.72 ± 0.092

## OC[C@@H](O)[C@@H](O)[C@H](O)[C@H](O)CO [Mannitol] (concentration: 25 µM)
[1]
  mean cell size: 0.947 ± 0.041
[2]
  cell count: 0.977 ± 0.097

## OCCN1CCN(CCCN2c3ccccc3Sc3ccc(Cl)cc32)CC1 [Perphenazine] (concentration: 2.5 µM)
[1]
  mean cell size: 1 ± 0.029
[2]
  cell count: 0.556 ± 0.11

## CN(C)CCOc1ccc(/C(=C(/CCCl)c2ccccc2)c2ccccc2)cc1 [Toremifene Base] (concentration: 25 µM)
[1]
  mean cell size: 0.9556 ± 0.0078
[2]
  cell count: 0.948 ± 0.079

## CCOC(=O)[C@H](CCc1ccccc1)N[C@@H](C)C(=O)N1[C@H](C(=O)O)C[C@@H]2CCC[C@@H]21 [Ramipril] (concentration: 25 µM)
[1]
  mean cell size: 1.01 ± 0.029
[2]
  cell count: 0.965 ± 0.031

## CC(S)C(=O)NCC(=O)O (stereo unspecified) [Tiopronin] (concentration: 25 µM)
[1]
  mean cell size: 0.956 ± 0.016
[2]
  cell count: 0.864 ± 0.17

## CN(C)CCOC(c1ccc(Cl)cc1)c1ccccn1 (stereo unspecified) [Carbinoxamine Maleate] (concentration: 25 µM)
[1]
  mean cell size: 0.968 ± 0.054
[2]
  cell count: 0.735 ± 0.064

## CCOC(=O)O[C@]1(C(=O)OCCl)CC[C@H]2[C@@H]3CCC4=CC(=O)C=C[C@]4(C)[C@H]3[C@@H](O)C[C@@]21C [Loteprednol Etabonate] (concentration: 25 µM)
[1]
  mean cell size: 0.892 ± 0.027
[2]
  cell count: 1.08 ± 0.067

## CO[C@H]1/C=C/O[C@@]2(C)Oc3c(C)c(O)c4c(O)c(c5c(nc6cc(C)ccn65)c4c3C2=O)NC(=O)/C(C)=C\C=C\[C@H](C)[C@H](O)[C@@H](C)[C@@H](O)[C@@H](C)[C@H](OC(C)=O)[C@@H]1C [Rifaximin] (concentration: 25 µM)
[1]
  mean cell size: 0.922 ± 0.039
[2]
  cell count: 0.4 ± 0.12

## CC(C)(S)[C@@H](N)C(=O)O [Penicillamine (D-Penicillamine)] (concentration: 25 µM)
[1]
  mean cell size: 0.954 ± 0.042
[2]
  cell count: 0.796 ± 0.074

## CC(=O)S[C@@H]1CC2=CC(=O)CC[C@]2(C)[C@H]2CC[C@@]3(C)[C@@H](CC[C@@]34CCC(=O)O4)[C@H]12 [Spironolactone] (concentration: 25 µM)
[1]
  mean cell size: 1.01 ± 0.062
[2]
  cell count: 0.455 ± 0.032

## CNC(=O)c1cc(Oc2ccc(NC(=O)Nc3ccc(Cl)c(C(F)(F)F)c3)cc2)ccn1 [Sorafenib Tosylate] (concentration: 2.5 µM)
[1]
  mean cell size: 0.919 ± 0.022
[2]
  cell count: 0.999 ± 0.032

## CC(C)(C(=O)O)c1ccc(C(O)CCCN2CCC(C(O)(c3ccccc3)c3ccccc3)CC2)cc1 (stereo unspecified) [Fexofenadine·HCl] (concentration: 25 µM)
[1]
  mean cell size: 0.996 ± 0.041
[2]
  cell count: 0.725 ± 0.024

## O=C1CC2(CCCC2)CC(=O)N1CCCCN1CCN(c2ncccn2)CC1 [Buspirone·HCl] (concentration: 25 µM)
[1]
  mean cell size: 0.9275 ± 0.0078
[2]
  cell count: 0.96 ± 0.097

## CC1(C)S[C@@H]2[C@H](NC(=O)[C@H](N)c3ccccc3)C(=O)N2[C@H]1C(=O)O [Ampicillin Trihydrate] (concentration: 25 µM)
[1]
  mean cell size: 0.849 ± 0.05
[2]
  cell count: 1.17 ± 0.068

## COc1cc(Cc2cnc(N)nc2N)cc(OC)c1OC [Trimethoprim] (concentration: 25 µM)
[1]
  mean cell size: 0.969 ± 0.039
[2]
  cell count: 0.457 ± 0.11

## COc1ccc(CC(C)NCC(O)c2ccc(O)c(NC=O)c2)cc1 (stereo unspecified) [Formoterol] (concentration: 25 µM)
[1]
  mean cell size: 0.992 ± 0.033
[2]
  cell count: 0.808 ± 0.044

## CCCN(CCC)S(=O)(=O)c1ccc(C(=O)O)cc1 [Probenecid] (concentration: 25 µM)
[1]
  mean cell size: 0.993 ± 0.012
[2]
  cell count: 0.595 ± 0.13

## CN(C)CCOC(=O)C(c1ccccc1)C1(O)CCCC1 (stereo unspecified) [Cyclopentolate] (concentration: 25 µM)
[1]
  mean cell size: 0.996 ± 0.057
[2]
  cell count: 0.596 ± 0.08

## CN(C)c1ccc(O)c2c1C[C@H]1C[C@H]3[C@H](N(C)C)C(=O)C(C(N)=O)=C(O)[C@@]3(O)C(=O)C1=C2O [Minocycline] (concentration: 2.5 µM)
[1]
  mean cell size: 0.969 ± 0.027
[2]
  cell count: 0.894 ± 0.04
